Results filed as inconclusive are left out. Unmarked numbers belong to inactive results. The source made the active and inactive calls. The call rests on the fitted dose curve; in most records, active means well fitted cell-killing curve with a large enough effect; inconclusive means small, poorly fitted or top-dose-only effect, or effect the other way; inactive means no such curve, though single readings can be large or run the other way.
Assay: Quantitative highthroughput screen to assess conditional lethalithy of SEM cells grown in RPMI1640 with dialyzed fetal bovine serum (RPMI+ds) (AID 1963884); further: nearly all actives have a fitted effect of over 35% in size
Details: SEM B-ALL cells, RPMI+dialyzed FBS, CellTiter-Glo viability, 48 h; series mostly up to 45.8 µM; viability: at the top concentration
Excerpt: Assay Provider: Jason Cantor Ph.D.
Department of Biochemistry
University of Wisconsin-Madison, Madison, WI, USA
Chemical screening studies have identified drug sensitivities across hundreds of cancer cell lines but most putative therapeutics fail to translate. Discovery and development of drug candidates in models that more accurately reflect nutrient levels in human blood is a major challenge. Here we performed high-throughput screens in conventional versus Human Plasma-Like Medium (HPLM) to identify compounds that were "missed" when screening using the artificial culture condition. Sets of conditional anticancer compounds spanned phases of clinical development and included non-oncology drugs were assessed. […] We also traced conditional phenotypes for several chemotherapeutics to availability of HPLM-specific metabolites and confirmed others for compounds whose reported targets are encoded by nonessential genes. Our findings establish generalizable strategies for exploiting conditional lethality in HPLM to reveal therapeutic candidates and mechanisms of action in cancer cells.
Described herein are the results of each viability screens against three cell lines: NOMO1 (an acute myeloid leukemia cell line); P12-Ichikawa (a T-cell acute lymphoblastic leukemia); and SEM (a B-cell ALL). Each assay was screened using 3 different cell culture media: homemade human plasma-Like medium with 10% dialyzed fetal bovine serum (HPLM+ds); RPMI1640 with 10% untreated FBS and 5mM glucose (RPMI+s); and RPMI1640 with 10% dialyzed fetal bovine serum and 5 mM glucose (RPMI+ds).
PROTOCOL TABLE (as described by Inglese J, Shamu CE and Guy RK. 2007)
SEQUENCE No. (e.g., 1, 2, 3, etc.); […] (e.g., Cells, Incubation, Reagent, etc.); VALUE and DESCRIPTION.
1; Cells; 5 uL; white, solid bottom 1536-well Greiner assay plate.
2; Compounds; 23 nL; Kalypsis pin tool (Wako USA) equipped with a 1536-well pin head to transfer to the assay plates.
3; Incubation; 48 hours; 37C incubation.
4; Reagent; 3 uL; CellTiter Glo (Promega).
5; Incubation; 5 min, room temperature
6; Detection; Luminescence, Viewlux PerkinElmer.
NOTES (numbers refer to Sequence numbers above)
1. Briefly, 5 ul of cell reagent was dispensed using a Multidrop Combi Dispenser. The NOMO1 and SEM cells were plated at 500 cells/well and the P12-Ichikawa line at 1000 cells/well.
2. After seeding the cells, 23 nL of MIPE 4.1 library compounds (in DMSO) were added to each plate using a Kalypsys 1536 Pintool dispenser. Bortezomib at final concentration of […] and DMSO were added to each plate as positive and negative controls respectively. For each screen, MIPE 4.1 compounds were added over an eleven-point concentration range […] in 3-fold dilutions.
3. Each plate was covered with a stainless steel gasketed lid to prevent evaporation and incubated for 48 hour at 37C, 95% relative humidity, and 5% CO2.
4-5. Three microliter CellTilter-GloTM luminescent substrate mix (Promega) reagent was added to the assay plate and incubated at room temperature for 5 min.
6. The luminescence signal was measured using a ViewLux (PerkinElmer) multiplate reader with a 2 second exposure time per plate. Data for each compound were normalized as percent viability such that measurements for DMSO and the empty well controls in each plate were defined as 100% and 0%, respectively.
Potency means the concentration at half of the fitted maximal effect.

Compound	viability [%]	Potency
O=[N+]([O-])c1ncc[nH]1	52.2	–
O=c1[nH]c2ccc(Cl)cc2c(N[C@@H]2CN3CCC2CC3)c1-c1nc2ccccc2[nH]1	–	0.0662 µM (active)
COC1(CS(=O)c2ccccc2)CCN(CCc2c[nH]c3ccc(F)cc23)CC1 (stereo not given)	95.8	–
Cc1nc(-c2ccc(-c3ccc(C(=O)N4CCc5cc6c(cc54)C4(CCN(C)CC4)CO6)cc3)c(C)c2)no1	104	–
CC(C)(O)C(=O)Nc1ccc([N+](=O)[O-])c(C(F)(F)F)c1	103	–
C[C@@]12OC(=O)[C@]1([C@@H](O)[C@@H]1C=CCCC1)NC(=O)[C@H]2CCCl	–	0.0469 µM (active)
CCN(CC)C(=O)c1ccc(C2=CC3(CCNCC3)Oc3cccc(O)c32)cc1	86.9	–
C1=C2CCCN[C@H]2[C@@H]2C[C@H]1[C@@H]1CCCCN1C2	98.5	–
CC(C)[C@]12O[C@@H]1[C@@H]1O[C@]13[C@]1(O[C@H]1C[C@@H]1C4=C(CC[C@@]13C)C(=O)OC4)[C@H]2O	–	0.0012 µM (active)
CCC1(c2ccc(N)cc2)CCC(=O)NC1=O (stereo not given)	99.9	–
O=P1(N(CCCl)CCCl)NCCCO1 (stereo not given)	–	9.35 µM (active)
C[C@@H]1[C@@H](CC(C[C@H]2O[C@@H]3O[C@]4(C)CC[C@@H]5[C@H](C)CC[C@@H]([C@H]2C)[C@@]35OO4)C[S+](=O)([O-])c2ccc(COC(=O)N(C)C)cc2)O[C@@H]2O[C@]3(C)CC[C@H]4[C@H](C)CC[C@@H]1[C@@]24OO3 (stereo not given in full)	–	0.418 µM (active)
C[C@]12CC[C@H]3[C@@H](CC[C@@]45O[C@H]4C(O)=C(C#N)C[C@]35C)[C@H]1CC[C@H]2O	–	16.6 µM (active)
CNC(=O)N1N=C(c2ccc(N)cc2)c2cc3c(cc2CC1C)OCO3 (stereo not given)	–	5.9 µM (active)
CN(C)[C@@H]1C(=O)C(C(N)=O)=C(O)[C@@]2(O)C(=O)C3=C(O)c4c(O)cccc4[C@@](C)(O)[C@H]3[C@H](O)[C@@H]12	113	–
O=C(O)CNC(=O)c1c(O)c2ccccc2n(Cc2ccccc2)c1=O	104	–
CC1(N2CCC(n3c([C@@H]4CCCNC4)nc4ccccc43)CC2)CCCCCCC1	79.4	–
C[C@]12CC[C@H](O)CC1=CC[C@H]1[C@H]3CCC(=O)[C@@]3(C)CC[C@@H]12	105	–
COc1ccc2c(c[n+](C)c3c4cc5c(cc4ccc23)OCO5)c1OC	–	9.35 µM (active)
C[C@]12CCC(=O)C(O)=C1CC[C@@H]1[C@H]3CCC(=O)[C@@]3(C)CC[C@@H]12	97.1	–

Compound	viability [%]	Potency
C[C@@H]1CC[C@@]2(OC1)O[C@H]1C[C@H]3[C@@H]4CC=C5C[C@@H](O[C@@H]6O[C@H](CO)[C@@H](O[C@@H]7O[C@@H](C)[C@H](O)[C@@H](O)[C@@H]7O)[C@H](O)[C@@H]6O[C@@H]6O[C@@H](C)[C@H](O)[C@@H](O)[C@@H]6O)CC[C@]5(C)[C@@H]4CC[C@]3(C)[C@@H]1[C@H]2C	–	14.8 µM (active)
CC(C)(C)c1cc(C=C(C#N)C#N)cc(Br)c1O	82.4	–
COC[C@@H](NC(C)=O)C(=O)NCc1ccccc1	88.8	–
NCC1(CC(=O)O)CCCCC1	87.5	–
COc1cc(OC)c(OC)cc1C=O	93.2	–
Cc1sc2c(c1C)C(c1ccc(Cl)cc1)=N[C@@H](CC(=O)OC(C)(C)C)c1nnc(C)n1-2	–	0.209 µM (active)
CCNC(=O)C[C@@H]1N=C(c2ccc(Cl)cc2)c2cc(OC)ccc2-n2c(C)nnc21	–	1.05 µM (active)
CN1C(=O)COc2c(C(=O)NC3CN4CCC3CC4)cc(Cl)cc21 (stereo not given)	128	–
C#CC1(O)CCC2C3CCC4=CC(=O)CCC4(C)C3CCC21C (stereo not given)	108	–
C[C@@H]1CC[C@H]2[C@@H](C)C(=O)O[C@@H]3O[C@@]4(C)CC[C@H]1[C@]32OO4	106	–
Cc1cccc(C)c1NC(=O)CN1CCCC1=O	73.6	–
CN(C)[C@@H]1C(=O)C(C(N)=O)=C(O)[C@@]2(O)C(=O)C3=C(O)c4c(O)cccc4[C@@](C)(O)[C@H]3C[C@@H]12	99.5	–
C#C[C@]1(O)C=C[C@@H]2[C@@H]3CCC4=CC(=O)CC[C@@H]4[C@H]3CC[C@@]21CC	96.4	–
C[C@H]1CCCC=CC2C[C@H](O)C[C@@H]2[C@H](O)C=CC(=O)O1 (stereo not given in full)	1.62	–
Clc1ccccc1C(c1ccccc1)(c1ccccc1)n1cccn1	120	–
CCN1CCN(C(=O)Cc2ccc(Nc3ncc(F)c(Nc4ccc(C(=O)Nc5ccccc5Cl)cc4)n3)cc2)CC1	–	4.69 µM (active)
C[C@@H]1O[C@@H](O[C@@H]2C=C3CC[C@@H]4[C@@H](CC[C@]5(C)[C@H](c6ccc(=O)oc6)CC[C@@]45O)[C@@]3(C)CC2)[C@H](O)[C@H](O)[C@H]1O	–	0.0372 µM (active)
Cc1ncc(OC[C@@]2(c3cccc(F)c3)C[C@H]2C(=O)Nc2ccc(F)cn2)c(C)n1	76	–
CCNC(=O)CC1N=C(c2ccc(Cl)cc2)c2cc(OC)ccc2-n2c(C)nnc21 (stereo not given)	–	23.5 µM (active)
c1ccc2c(CN3CCNCC3)cccc2c1	71.3	–
